What all share (test): NCI-60 one-dose screen, 48 h (100 = growth as untreated, 0 = no growth, -100 = all killed)
What all share (conditions): 10 µM unless noted

The subject of assay [1] is SR leukemia.
Assay [2] has as its system RPMI-8226 leukemia.
Assay [3] relates to OVCAR-8 ovarian.
Assay [4] concerns OVCAR-5 ovarian.
For assay [5], the system named is OVCAR-4 ovarian.
In assay [6] the test system is IGROV1 ovarian.
Assay [7] deals with OVCAR-3 ovarian.
Assay [8] concerns HS 578T breast.
Assay [9] deals with NCI/ADR-RES ovarian.
Assay [10] concerns T-47D breast.
Assay [11] deals with BT-549 breast.
The subject of assay [12] is MDA-MB-435 melanoma.
For assay [13], the system named is SW-620 colon.
Assay [14] concerns MCF7 breast.
For assay [15], the system named is HCT-116 colon.
In assay [16] the test system is HCC-2998 colon.
Assay [17] deals with KM12 colon.
In assay [18] the test system is SK-OV-3 ovarian.

Compounds without any hit were thinned out: in the full panel of roughly 83,000, 20% have a hit.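 Treatment: one concentration, 48 hours, 96-well format. Scoring: percent growth, with anything below 10 considered active.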 A number with no mark means an inactive call. The source made the active and inactive calls.

Take `O=C1c2cc(Br)ccc2-n2c1nc1cc(Br)ccc1c2=O`: the growth in assay [1] was 65.8%; in assay [2], 75.8%; in assay [3] it was 78.3%; in assay [4], 90.8%; in [5], 64.7%; in assay [6], 59.8%. Besides, the growth in assay [7] is 47.3%; in [8], 96.1%; in assay [9], 84.2%; in [10], 79.7%; in assay [11], 124%; in [12], -85.6% (active). Further, the growth in assay [13] is 68%; in [14], 59.3%; in [15], 81.8%; in [16], 108%; in assay [17], 77.5%.

Turning to `COc1ccc(-c2nnc(/N=C3/C(=O)Nc4ccc(Br)cc43)o2)cc1`, the growth is 97.8% in [1]; 96.2% in assay [2]; 99.9% in assay [3]; 107% in [4]; 101% in [5]; 108% in assay [18]. The growth in [8] is 116%; in assay [9], 102%; in assay [10] it was 104%; in assay [11], 103%; in [12], 94.7%; in assay [13], 100%. Moreover, the growth in assay [14] was 78.8%; in assay [15], 101%; in [16], 115%; in [17], 89.7%.

As for `Nc1cc(F)ccc1NC(=O)c1ccc(NC(=O)C/C=C/c2cccnc2)cn1`, the growth is 24.6% in assay [1]; -3.11% (active) in [2]; 17.8% in [3]; 21.4% in assay [4]; 29.1% in assay [5]; 34.9% in [18]. For the same compound, the growth was 27.4% in assay [7]; 21.1% in assay [8]; 20.4% in assay [9]; 5.13% (active) in assay [10]; 25.3% in [11]; 13.7% in [12]. Also, the growth is 10.6% in assay [13]; 5.2% (active) in assay [14]; -13.2% (active) in [15]; 15.5% in assay [16]; 24.5% in [17].

As to `CC(=O)c1sc(Nc2cccc(Nc3nc(C)c(C)s3)c2)nc1C`, the growth is 38.5% in assay [1]; 67.9% in assay [2]; 43.4% in assay [3]; 83.5% in assay [4]; 51.5% in [5]; 25.8% in assay [18]. Further, the growth in assay [8] was 52.7%; in assay [9], 55.6%; in assay [10] it was 13.3%; in assay [11] it was 46.2%; in [12], 59.1%; in assay [13], 62.5%. In addition, the growth in assay [14] is 61.7%; in assay [15], 44.2%; in assay [16], 80.1%; in [17], 60.2%.

Turning to `COc1ccc2c(ccn2C(=O)N2c3ccccc3Sc3ccccc32)c1`, the growth was 22% in assay [1]; 16.8% in assay [2]; 31.9% in [3]; 60.6% in [4]; 66.5% in [5]; 42.5% in [18]. Moreover, the growth in [8] is 19.8%; in [9], 11.6%; in assay [10], 23%; in [11] it was 34.3%; in assay [12], -18.9% (active); in [13] it was 16.8%. The growth in assay [14] is 29.6%; in [15], 31.6%; in assay [16] it was 48.9%; in assay [17], 24.2%.

For `COc1ccc(CCN2C(=O)/C(=C/c3nc(CO)cs3)SC2=S)cc1`, the growth was 60.4% in assay [1]; 17.7% in [2]; 97.5% in assay [3]; 102% in assay [4]; 91.8% in assay [5]; 97.9% in assay [18]. In addition, the growth in [7] was 54.2%; in assay [8], 106%; in assay [9] it was 95.7%; in assay [10], 76.4%; in [11], 97.1%; in assay [13] it was 93.7%. For the same compound, the growth in assay [14] was 16%; in assay [15] it was 59.9%; in assay [16], 107%; in assay [17], 17.8%.

In the case of `COc1ccc(/C=N\NC(=O)c2ccc3nc(-c4ccc(Br)cc4)[nH]c3c2)cc1`, the growth in [1] was 11.8%; in [2] it was 42.1%; in [3], 13.6%; in assay [4], 79.2%; in assay [5], 12.5%; in [18], 62.8%. For the same compound, the growth is 14.8% in [8]; 75.2% in assay [9]; 55.8% in assay [10]; 65.8% in assay [11]; 35.5% in assay [12]; 23.5% in [13]. Further, the growth in assay [14] is 15.8%; in assay [15], 12.5%; in [16], 59.4%; in assay [17], 25.9%.

In the case of `COc1ccc(S(=O)(=O)NCCCNc2nccc(-n3cnc4ccccc43)n2)cc1`, the growth in [1] was 77.6%; in assay [2], 78.6%; in [3] it was 93.7%; in assay [4], 99.6%; in assay [5] it was 77.4%; in assay [6] it was 91.4%. The growth in assay [7] was 105%; in assay [8] it was 84.8%; in assay [9], 105%; in [10] it was 66.3%; in assay [11], 92.9%; in assay [12], 98.7%. The growth was 104% in assay [13]; 85.1% in assay [14]; 89.9% in [15]; 111% in assay [16]; 84.1% in assay [17].

Regarding `CC1CCc2c(sc3nc(SCC(=O)N/N=C/c4ccc(Cl)cc4)n(-c4ccccc4)c(=O)c23)C1` (stereo unspecified), the growth in assay [1] is 96%; in [2], 101%; in [3], 96.7%; in [4], 99.4%; in assay [5], 99.4%; in [18], 97.9%. Moreover, the growth in assay [8] was 82.2%; in [10], 103%; in assay [11], 99.6%; in assay [12] it was 101%; in [13], 107%; in [14], 90.5%. The growth is 89.7% in assay [15], 112% in assay [16] and 103% in assay [17].
